An excerpt weighted towards active compounds, which were near 0.95% of everything screened.
TexasRed autofl: qHTS Assay for Spectroscopic Profiling in Texas Red Spectral Region; actives 0.06% (n = 59,000); AID 587, 2007; max dye-equivalent concentration, M; Compound fluorescence, Texas Red channel, 547/618 nm; hits give high values; in the data active means max dye-equivalent concentration above about 10 nM; inconclusive means between about 1.1 nM and that limit
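Fluorescence at ex 547/em 618 nm, normalized against an on-plate Texas Red standard series to give dye-equivalent concentration per compound concentration. Buffer 100 mM Tris, pH 8.0; 15 min RT incubation before CCD imaging.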
Fluorescein fluor: qHTS Assay for Spectroscopic Profiling in Fluorescein Spectral Region. actives 0.91% (n = 59,000). Compound autofluorescence, 480/540 nm, fluorescein-equivalent; hits give high values. max fluorescein-equivalent concentration, M; in the data active means max fluorescein-equivalent concentration above about 10 nM; inconclusive means between about 1.1 nM and that limit
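Compounds were pin-transferred into 100 mM Tris buffer, pH 8.0, and incubated 15 min at room temperature. Fluorescence was read at 480 nm excitation/540 nm emission. Signals were normalized to an on-plate six-point fluorescein standard curve as dye-equivalent concentration.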
Rhodamine fluor: qHTS Assay for Spectroscopic Profiling in Rhodamine Spectral Region; Rhodamine-region fluorescence, 547/598 nm, Tris buffer; hits give high values; max dye-equivalent concentration, M; actives 0.05% (n = 59,000); AID 594, 2007; in the data active means max dye-equivalent concentration above about 11 nM; inconclusive means between about 1.1 nM and that limit
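Compounds in 100 mM Tris buffer, pH 8.0, were incubated 15 min at room temperature, then read at 547 nm excitation and 598 nm emission. Fluorescence was normalized against a per-plate six-point rhodamine standard curve as dye-equivalent concentration.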
Resorufin fluor: qHTS Assay for Spectroscopic Profiling in Resorufin Spectral Region | AID 588, 2007 | max dye-equivalent concentration, M | actives 0.04% (n = 59,000) | Compound fluorescence, resorufin region 547/598 nm, buffer; hits give high values
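Dye-equivalent concentration values derive from comparing each well's 547/598 nm fluorescence against resorufin standards included on every plate. Incubation was 15 min at room temperature in 100 mM Tris, pH 8.0.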
A488 autofl: qHTS Assay for Spectroscopic Profiling in A488 Spectral Region; actives 0.1% (n = 59,000); AID 591, 2007; max dye equivalency, M; compound autofluorescence, A488 spectral region, dye equivalency; Compound Type: qHTS ECL - MLSMR
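Spectroscopic profiling in the A488 region: compounds in pH 8.0 Tris (100 mM), 15 min RT, CCD imaging with 480 nm excitation and 540 nm emission; responses normalized against A488 dye standards.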
A647 autofl: qHTS Assay for Spectroscopic Profiling in A647 Spectral Region | 59,000 tested, under 10 active | AID 592, 2007 | Compound fluorescence, A647 channel (570/671 nm), Tris buffer | max dye-equivalent concentration, M;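 further: values scaled relative to a standard on each plate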
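Fluorescence read (570 nm ex, 671 nm em) after 15 min RT incubation of compounds in 100 mM Tris buffer, pH 8.0; values expressed as dye-equivalent concentration against a six-point A647 standard series on each plate.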
Starred values were filed as active, the others as inactive; i = inactive; ? = inconclusive; ! = a repeat was not active. Unless noted, how the calls were made is not given here.

SMILES	TexasRed autofl	Fluorescein fluor	Rhodamine fluor	Resorufin fluor	A488 autofl	A647 autofl
O=c1oc2c3c4c(cc2c(C(F)(F)F)c1CCN1CCOCC1)CCCN4CCC3	?	4.61e-08M*	i	i	?	1e-09
CC(=O)N1C(=O)C(=C2C=C(C)OC(C)=C2)c2ccccc21	i	2.26e-07M*	i	i	1.28e-08M*	1.88e-08
CCc1cccc2c3c([nH]c12)[C@](CC)(CC(=O)O)OCC3	i	?	i	i	i	4.84e-08
Nc1nc(Cl)nc2c1ncn2[C@@H]1O[C@@H](CO)[C@@H](O)[C@H]1O	i	?	i	i	i	5.8e-09
C[C@@H]1C[C@@H]2[C@H]3CCC4=CC(=O)C=C[C@]4(C)[C@]3(Cl)[C@@H](O)C[C@@]2(C)[C@@]1(O)C(=O)CO	i	?	i	i	i	5.19e-08
Cn1c(CN2CCCCC2)c(C#N)c2ccccc21	i	2.47e-08M*	i	i	i	1e-09
CCOc1ccc(C2C=C(c3ccccc3)Nc3ncnn32)cc1 (configuration not stated)	i	1.31e-08M*	i	i	i	1.1e-09
Nc1ccn([C@@H]2O[C@@H](CO)[C@@H](O)[C@H]2O)c(=O)n1	i	?	i	i	i	1e-08
CN(C)c1ncc2nc(-c3cccs3)c(=O)n(CCc3ccccc3)c2n1	?	i	i	i	i	1.22e-08
COc1ccccc1C(=O)Nc1ccccn1	?	?	i	i	i	3.66e-08
O=C1N=C(O)CN1/N=C\c1ccc(-c2ccc([N+](=O)[O-])cc2)o1	?	4.15e-08M*!	i	i	?	1e-09
CCOc1cccc2cc(C(=O)N3CCc4ccccc43)c(=O)oc12	2.29e-08M*	?	1.13e-08M*	?	i	1e-09
Nc1nc(Cn2nnc(-c3ccccc3F)n2)nc(N2CCOCC2)n1	i	i	i	i	i	1.79e-08
CCOc1ccc(C2C(C#N)=C(N)SC(N)=C2C#N)cc1OCC	i	1.43e-08M*	i	i	i	2.18e-08
O=C1[C@@H]2[C@@H]3C=C[C@H]([C@@H]2C(=O)N1CN1CCSCC1)[C@@H]1[C@@H]2C(=O)N(CN4CCSCC4)C(=O)[C@@H]2[C@H]31	i	i	i	i	i	1e-09
CCN(CC)c1ccc2cc(C(=O)Nc3cccnc3N3CCOCC3)c(=O)oc2c1	i	4.04e-08M*	i	i	?	1.6e-08
N#CC(C(=O)NCCc1ccccc1)c1nc2ccccc2nc1N1CCOCC1 (configuration not stated)	i	?	i	i	i	4.58e-08
CCOC(=O)N1CCN(c2ccc(Cl)c(Cl)c2)CC1	i	i	i	i	i	2.4e-09
N#CC(C(=O)NC1CCCCC1)c1nc2ccccc2nc1N1CCN(c2ccc(F)cc2)CC1 (configuration not stated)	i	3.52e-07M*	i	i	2.01e-08M*	3e-09
C[n+]1cc2c3c(ccc2c2ccc4cc5c(cc4c21)OCO5)OCO3	i	2.96e-08M*	?	i	?	3.7e-09
O=S(=O)(Nc1nc2ccccc2[nH]1)c1ccccc1	i	2.16e-08M*	i	i	i	7.5e-09
C=C[C@@H]1CN2CC[C@@H]1C[C@H]2[C@H](O)c1ccnc2ccc(OC)cc12	i	i	i	i	i	7e-09
NS(=O)(=O)c1cc2c(cc1Cl)N[C@@H](CC1CCCC1)NS2(=O)=O	i	i	i	i	i	1e-09
O=c1oc2c(CN3CCOCC3)c(O)ccc2c2c1CCC2	i	i	i	i	i	6.5e-09
Nc1nc(Cl)nc2c1ncn2[C@@H]1O[C@@H](COP(=O)(O)OP(=O)(O)OP(=O)(O)O)[C@@H](O)[C@H]1O	i	i	i	i	i	2.7e-09
SMILES	TexasRed autofl	Fluorescein fluor	Rhodamine fluor	Resorufin fluor	A488 autofl	A647 autofl
N#Cc1ccc(NC(=O)c2cc3cc4c5c(c3oc2=N)CCCN5CCC4)cc1	i	2.28e-07M*	i	i	1.2e-08M*	3.87e-08
COc1ccc2c3c([nH]c2c1)[C@H]1C[C@@H]2[C@@H](C[C@@H](O)[C@H](OC)[C@H]2C(=O)O)CN1CC3	i	?	i	i	i	4.77e-08
CN(C)c1ccc(N=Cc2nc(-c3ccccc3)oc2O)cc1	i	4.5e-08M*	i	i	?	1e-09
CC1=C(C#N)C(=O)OC(C)(C)C1	i	5.04e-08M*	i	i	?	1e-09
O=C1NC(=O)[C@@H]2C3c4ccccc4C=CN3[C@H](C(=O)c3cccs3)[C@H]12 (some centres not stated)	i	2.37e-08M*	i	i	i	1.4e-09
CC(C)N1CC=C2C(C#N)=C(N)C(C#N)(C#N)C(c3ccccc3)C2C1 (configuration not stated)	i	1.58e-07M*	i	i	?	5.52e-08
N[C@@H](Cc1[nH]nc2ccccc12)C(=O)O	i	1.14e-08M*	i	i	i	2.3e-09
O=C(NCc1ccco1)c1cccnc1-c1nc2ccccc2s1	i	3.5e-08M*	i	i	?	2.2e-08
C[C@H]1[C@H](O)[C@@H](C)C=CC=CC=CC=CC=CC=CC=C[C@H](O[C@@H]2O[C@@H](C)[C@H](O)[C@@H](N)[C@@H]2O)C[C@@H]2O[C@](O)(C[C@@H](O)C[C@@H](O)[C@@H](O)CC[C@@H](O)C[C@@H](O)CC(=O)O[C@H]1C)C[C@H](O)[C@H]2C(=O)O	i	i	i	i	i	1e-09
O=C1CN(/N=C\c2ccc([N+](=O)[O-])o2)C(=O)N1	?	1.61e-07M*	i	i	?	2.4e-08
C[C@@]12CCC(=O)C=C1CC[C@H]1[C@@H]2[C@@H](O)C[C@]2(C)[C@@H]1CC[C@@]2(O)C(=O)CO	i	?	i	i	i	2.21e-08

Source: PubChem BioAssay (National Center for Advancing Translational Sciences (NCATS))
